Source: PubChem BioAssay (Tox21)
Results filed as inconclusive are left out. Activity calls are given as the source filed them. Unless noted, calls come from the whole dose curve; as a rule, active = well fitted curve in the direction sought with a large enough effect in the repeat runs; inconclusive = weak or mixed curves; inactive = no such curve, though single readings can be large; an effect the other way counts as inactive or inconclusive.

Legend:
[1] = qHTS assay to identify small molecule agonists of the hypoxia (HIF-1) signaling pathway - cell viability counter screen (AID 1224844; calls by dose curve; note: nearly all actives have a fitted effect of over 50% in size)
Summary of the method: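 Luminescent ATP content (CellTiter-Glo, 30 min, room temperature) served as the viability measure in HRE-bla ME-180 cells exposed to compounds for 17 hrs in low-serum medium (0.5% dialyzed FBS).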

[2] = qHTS assay to identify small molecule agonists of H2AX (AID 1224845; active = well fitted activation curve with a large enough effect in the signal ratio in the repeat runs, not every such curve was filed as active; the % refers to the signal ratio)
Summary of the method: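 Wild-type CHO-K1 cells, plated overnight, exposed 3hr at 37C to 15 concentrations (0.76% DMSO final). Lysed, then HTRF anti-pH2AX (S139) cryptate and anti-H2AX-d2 antibodies, 24 hr room temperature; 665/620 nm emission read.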

[3] = qHTS assay to identify small molecule agonists of H2AX - cell viability counter screen (AID 1224847; calls by dose curve; note: top concentration of the series differs between compounds; nearly all actives have a fitted effect of over 30% in size)
Summary of the method: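 Viability of CHO-K1 (wild type) cells after 3 hr compound exposure was measured by CellTiter-Glo luminescence.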

[4] = qHTS RealTime-Glo MT Cell Viability Assay in HepG2 cells - 24 hour (AID 1224867); note: nearly all actives have a fitted effect of over 50% in size
Summary of the method: (§1)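 Compound treatment began 5 h after plating HepG2 cells (600/well) with NanoLuc luciferase and prosubstrate. Plates stayed at 37 C for 40 h; luminescence was captured at six time points, 0 h through 40 h.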

[5] = qHTS RealTime-Glo MT Cell Viability Assay in HEK293 cells - 32 hour (AID 1224868); note: top concentration of the series differs between compounds; nearly all actives have a fitted effect of over 50% in size
Summary of the method: (§2)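 Quantitative high-throughput screen of the Tox21 10K library in HEK293: cells and RealTime-Glo reagents plated together, compound added at 5 h, luminescence monitored through 40 h at 37 C.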

[6] = A CellTox Green Cytotoxicity Assay to monitor cytotoxicity in HEK293 cells - 0 hour (AID 1224869); note: nearly all actives have a fitted effect of over 50% in size
Summary of the method: (§3)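 Each value comes from one timepoint of a single continuous run in which HEK293 cells with CellTox Green were exposed to compound for up to 40 h at 37 C, dye fluorescence rising with cell death.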

[7] = qHTS RealTime-Glo MT Cell Viability Assay in HepG2 cells - 40 hour (AID 1224870); note: nearly all actives have a fitted effect of over 50% in size
Summary of the method: (§4)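 HepG2 cells (600/well) mixed with RealTime-Glo MT reagent, settled 5 h at 37 C/5% CO2 before compound addition. Nonlytic NanoLuc luminescence from viable-cell prosubstrate reduction read repeatedly during 40 h treatment at 37 C.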

[8] = A CellTox Green Cytotoxicity Assay to monitor cytotoxicity in HEK293 cells - 40 hour (AID 1224871); note: nearly all actives have a fitted effect of over 45% in size
Summary of the method: as §3

[9] = qHTS RealTime-Glo MT Cell Viability Assay in HEK293 cells - 16 hour (AID 1224872)
Summary of the method: as §2

[10] = qHTS RealTime-Glo MT Cell Viability Assay in HepG2 cells - 8 hour (AID 1224873); note: nearly all actives have a fitted effect of over 55% in size
Summary of the method: as §4

[11] = qHTS RealTime-Glo MT Cell Viability Assay in HEK293 cells - 40 hour (AID 1224874); details: RealTime-Glo luminescence; max response: stronger effect = lower value; note: nearly all actives have a fitted effect of over 50% in size
Summary of the method: (§5)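 qHTS format; HEK293 cells with NanoLuc/prosubstrate reagent, 37 C/5% CO2 for 5 h pre-dosing; compounds 23 nL in DMSO; luminescence at each time point reflects viable cells.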

[12] = A CellTox Green Cytotoxicity Assay to monitor cytotoxicity in HEK293 cells - 24 hour (AID 1224875); note: nearly all actives have a fitted effect of over 45% in size
Summary of the method: as §3

[13] = A CellTox Green Cytotoxicity Assay to monitor cytotoxicity in HepG2 cells - 16 hour (AID 1224876); note: nearly all actives have a fitted effect of over 45% in size
Summary of the method: (§6)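 Continuous culture of HepG2 cells with a membrane-impermeant DNA dye; rising fluorescence marks dead cells. Compound exposure lasted up to 40 h at 37 C, with reads every 8 h from 0 h.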

[14] = qHTS RealTime-Glo MT Cell Viability Assay in HepG2 cells - 32 hour (AID 1224877); note: nearly all actives have a fitted effect of over 55% in size
Summary of the method: as §1

[15] = A CellTox Green Cytotoxicity Assay to monitor cytotoxicity in HepG2 cells - 24 hour (AID 1224878); note: nearly all actives have a fitted effect of over 45% in size
Summary of the method: as §6

[16] = A CellTox Green Cytotoxicity Assay to monitor cytotoxicity in HepG2 cells - 40 hour (AID 1224879); note: nearly all actives have a fitted effect of over 40% in size
Summary of the method: as §6

[17] = qHTS RealTime-Glo MT Cell Viability Assay in HEK293 cells - 0 hour (AID 1224880)
Summary of the method: as §5

[18] = qHTS assay to identify small molecule antagonists of the estrogen related receptor (ERR) signaling pathway from Tox21 library (AID 1224848); note: nearly all actives have a fitted effect of over 50% in size
Summary of the method: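 Luminescent reporter read-out (ONE-Glo) from NTP's ERR cell line after 18 h treatment at 37 C with DMSO-dissolved Tox21 compounds; cells pre-plated 6 h beforehand at 2,000 per well.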

[19] = qHTS assay to identify small molecule agonists of the estrogen related receptor (ERR) signaling pathway from Tox21 library (AID 1224849; calls by dose curve; note: nearly all actives have a fitted effect of over 15% in size); details: ERR reporter cell line, ONE-Glo luciferase, 18 h; at 92.4 µM (top of the series) unless noted
Summary of the method: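 We plated ERR reporter cells, waited 6 h, added compounds in DMSO by pin tool and incubated them 18 h at 37 C. ONE-Glo was then added and luminescence read after 30 min.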
% is set by controls: 0 for no effect and ±100 for the full control effect.

O=C(CCNNC(=O)c1ccncc1)NCc1ccccc1
inactive: outcome [1] | outcome [2] | Potency [3] | outcome [4] | Potency [5] | outcome [6] | outcome [7] | Potency [8] | Potency [9] | outcome [10] | max response [11] 3.81% | outcome [12] | outcome [13] | outcome [14] | outcome [15] | Potency [16] | Potency [17]

OCCN(CCO)c1cccc(Cl)c1
inactive: outcome [1] | outcome [2] | Potency [3] | outcome [4] | Potency [5] | outcome [6] | outcome [7] | Potency [8] | Potency [9] | outcome [10] | max response [11] 0.212% | outcome [13] | outcome [14] | outcome [15] | Potency [16] | Potency [17]

CC(=O)CCCCn1c(=O)c2c(ncn2C)n(C)c1=O
inactive: outcome [1] | outcome [2] | Potency [3] | Potency [18] | activity change, positive = activation [19] -5.11% [at 42.5 µM] | outcome [4] | Potency [5] | outcome [6] | outcome [7] | Potency [8] | outcome [10] | max response [11] -0.881% | outcome [12] | outcome [13] | outcome [14] | outcome [15] | Potency [16] | Potency [17]

COc1nccnc1NS(=O)(=O)c1ccc(N)cc1
inactive: outcome [1] | outcome [2] | Potency [18] | activity change, positive = activation [19] -1.96% [at 42.5 µM] | outcome [4] | Potency [5] | outcome [6] | outcome [7] | Potency [8] | Potency [9] | outcome [10] | max response [11] 2.98% | outcome [12] | outcome [13] | outcome [14] | outcome [15] | Potency [16] | Potency [17]

CCOCCOC(=O)/C=C/c1ccc(OC)cc1
inactive: outcome [1] | outcome [2] | Potency [3] | outcome [4] | Potency [5] | outcome [6] | outcome [7] | Potency [8] | Potency [9] | outcome [10] | max response [11] 4.37% | outcome [12] | outcome [13] | outcome [14] | outcome [15] | Potency [16] | Potency [17]

NCCS
inactive: outcome [1] | outcome [2] | Potency [3] | Potency [18] | activity change, positive = activation [19] -2.88% [at 42.5 µM] | outcome [4] | Potency [5] | outcome [6] | outcome [7] | Potency [8] | Potency [9] | max response [11] 7.37% | outcome [12] | outcome [13] | outcome [14] | outcome [15] | Potency [16] | Potency [17]

O=C(OCC1(COC(=O)c2cccnc2)CCCC(COC(=O)c2cccnc2)(COC(=O)c2cccnc2)C1O)c1cccnc1
inactive: outcome [1] | outcome [2] | Potency [3] | outcome [4] | Potency [5] | outcome [6] | outcome [7] | Potency [8] | Potency [9] | outcome [10] | max response [11] 1.63% | outcome [12] | outcome [13] | outcome [14] | outcome [15] | Potency [16] | Potency [17]

O=C1CC(c2ccc(Cl)cc2)CC(=O)N1
inactive: outcome [1] | outcome [2] | Potency [3] | outcome [4] | Potency [5] | outcome [6] | outcome [7] | Potency [8] | Potency [9] | max response [11] -1.95% | outcome [13] | outcome [14] | outcome [15] | Potency [16] | Potency [17]

FC(F)(F)c1ccccc1-n1ccnc1
inactive: outcome [1] | outcome [2] | Potency [3] | outcome [4] | Potency [5] | outcome [6] | outcome [7] | Potency [8] | Potency [9] | max response [11] -3.14% | outcome [12] | outcome [13] | outcome [14] | outcome [15] | Potency [16] | Potency [17]

CCN1CCc2nc(N)oc2CC1
inactive: outcome [1] | outcome [2] | Potency [3] | outcome [4] | Potency [5] | outcome [6] | outcome [7] | Potency [8] | Potency [9] | outcome [10] | max response [11] 0.505% | outcome [12] | outcome [13] | outcome [14] | outcome [15] | Potency [16] | Potency [17]

CN1CCN(CC(=O)N2c3ccccc3C(=O)Nc3cccnc32)CC1
inactive: activity change, negative = cytotoxicity [1] 0.9% [at 6.97 µM] | activation (H2AX phosphorylation) [2] 2.24% [at 14 µM] | activity change, negative = cytotoxicity [3] -0.342% [at 14 µM] | activity, negative = inhibition [18] 0.334% [at 8.39 µM] | activity change, positive = activation [19] -0.263% [at 8.39 µM] | activity change, negative = cytotoxicity [4] 0.294% [at 6.97 µM] | activity change, negative = cytotoxic [5] 5.96% [at 6.97 µM] | cytotoxicity [6] 1.41% [at 6.97 µM] | activity change, negative = cytotoxic [7] 3.53% [at 6.97 µM] | cytotoxicity increase [8] -2.67% [at 6.97 µM] | activity change, negative = cytotoxicity [9] 13.3% [at 6.97 µM] | max response [11] 6.66% | activity change [12] -2.09% [at 6.97 µM] | cytotoxicity increase [13] -11.9% [at 6.97 µM] | activity change, negative = cytotoxic [14] 1.53% [at 6.97 µM] | cytotoxicity [15] -12.6% [at 6.97 µM] | cytotoxicity increase [16] -15.8% [at 6.97 µM] | activity change, negative = cytotoxicity [17] 7.23% [at 6.97 µM]

Cc1ccc2c(c1)OCC(=O)CO2
inactive: outcome [1] | outcome [2] | Potency [3] | Potency [18] | outcome [4] | Potency [5] | outcome [6] | outcome [7] | Potency [8] | Potency [9] | outcome [10] | max response [11] -8.18% | outcome [12] | outcome [13] | outcome [14] | outcome [15] | Potency [16] | Potency [17]

COc1ccc2c(c1OC)C(=O)O[C@@H]2[C@H]1c2c(cc3c(c2OC)OCO3)CCN1C
inactive: outcome [1] | outcome [2] | Potency [3] | Potency [18] | activity change, positive = activation [19] -16% [at 42.5 µM] | outcome [4] | outcome [6] | outcome [7] | Potency [8] | Potency [9] | outcome [10] | outcome [12] | outcome [13] | outcome [14] | outcome [15] | Potency [17]

CN(CCOc1ccc(NS(C)(=O)=O)cc1)CCc1ccc(NS(C)(=O)=O)cc1
inactive: outcome [1] | outcome [2] | Potency [3] | outcome [4] | Potency [5] | outcome [6] | outcome [7] | Potency [8] | Potency [9] | outcome [10] | max response [11] -0.0536% | outcome [13] | outcome [14] | outcome [15] | Potency [16] | Potency [17]
